Records with an inconclusive call do not appear. Active and inactive are the calls of the source. The call rests on the fitted dose curve; in most records, active means well fitted cell-killing curve with a large enough effect; inconclusive means small, poorly fitted or top-dose-only effect; inactive means no such curve, though single readings can be large or run the other way.
Potency means the concentration at half of the fitted maximal effect.

The nature of this experiment: qHTS of pediatric cancer cell lines to identify multiple opportunities for drug repurposing: Primary screen for NB-EBc1 cells (AID 1347095).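 On activity change, negative = cytotoxic: plate controls were DMSO neutral control for no effect and bortezomib for full effect.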 The following applies: NB-EBc1 neuroblastoma viability, CellTiter-Glo luminescence, 48 h; series mostly up to 46 µM; activity change, negative = cytotoxic: at the top concentration. A digest of the protocol: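 Cells seeded at 500-1,000 cells/well in growth media, rested 5 hours at 37 degrees C, 5% CO2, then dosed; MIPE compounds at 11-point (from 0.78 nM) and NPC at 8-point (from 0.59 nM) final concentrations. Viability by CellTiter-Glo luminescence after 48 hours.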
In general terms: Quantitative high-throughput screening tests each substance at several concentrations.
Take `OCCCNc1cc(-c2ccnc(Nc3cccc(Cl)c3)n2)ccn1`: the Potency was 93.5 nM (active). With `CNC(=O)c1c(F)cccc1Nc1nc(Nc2cc3c(cc2OC)CCN3C(=O)CN(C)C)nc2[nH]ccc12`, the Potency was 332 nM (active). For the molecule `Cc1c(CN2CCN(S(C)(=O)=O)CC2)sc2c(N3CCOCC3)nc(-c3cnc(N)nc3)nc12`, the Potency was 33.2 nM (active). Turning to `C=C1C(=CC=C2CCCC3(C)[C@@H]([C@H](C)C=CC=CC(O)(CC)CC)CC[C@@H]23)C[C@@H](O)C[C@@H]1O` (stereo partly specified), the Potency is 18700 nM (active). Consider `COc1ccc2c(OCc3nnc4ccc(-c5ccccc5)nn34)ccnc2c1`, for which the “activity change, negative = cytotoxic” value is 23.4% (inactive). Regarding `COc1cc(C)c(Sc2cnc(NC(=O)c3ccc(CNC(C)C(C)C)cc3)s2)cc1C(=O)N1CCN(C(C)=O)CC1` (stereo unspecified), the Potency is 18700 nM (active). Take `CC[C@@H]1C(=O)N(C)c2cnc(Nc3ccc(C(=O)NC4CCC(N5CCN(CC6CC6)CC5)CC4)cc3OC)nc2N1C(C)C` (stereo partly specified): the Potency was 332 nM (active).

`COc1cc2c(Oc3ccc(-c4cnc(Nc5ccc(F)cc5)n(C)c4=O)cc3F)ccnc2cc1OCCCN1CCOCC1`: the Potency is 3320 nM (active). For `CCC1=C[C@@H]2CN(C1)Cc1c([nH]c3ccccc13)[C@@](C(=O)OC)(c1cc3c(cc1OC)N(C)[C@@H]1[C@@](O)(C(=O)OC)[C@H](OC(C)=O)[C@]4(CC)C=CCN5CC[C@]31[C@@H]54)C2`, the Potency is 235 nM (active). On the same count and under the same terms, next, `Cc1cn(-c2cc(NC(=O)c3ccc(C)c(Nc4nccc(-c5cccnc5)n4)c3)cc(C(F)(F)F)c2)cn1`: 23500 nM (active); `COC(=O)Nc1nc2ccc(C(=O)c3ccc(F)cc3)cc2[nH]1`: 264 nM (active).

The values are drawn from PubChem BioAssay (NCATS).
